Measured values published in PubChem BioAssay (NCATS).
Values joined by “and” are separate entries in the source; they are usually repeats but may differ in a detail not shown here. Equal values may be shown once. Results filed as inconclusive are left out. Active and inactive are the calls of the source. Unless noted, the call rests on the fitted dose curve; in most records, active means well fitted curve in the direction sought with a large enough effect; inconclusive means small, poorly fitted or top-dose-only effect, or another doubt; inactive means no such curve, though single readings can be large; an effect the other way counts as inactive or inconclusive.

Key:
[1] = biological target: Glucocorticoid receptor (Homo sapiens) (UniProt P04150); test: GR-EFC Redistribution (AID 451; calls by dose curve; further: potency means the concentration at half of the fitted maximal effect); details: CHO-K1 GR-EFC translocation, beta-gal luminescence, 2 h
How it was run: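 CHO-K1 cells expressing nuclear EA and GR-ED fragments of b-gal; compounds titrated up to 46 uM final, 2 h at 37 C. GR nuclear translocation read as complemented b-gal luminescence after 1 h RT detection.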

[2] = biological target: Mitogen-activated protein kinase 10 (Mus musculus) (UniProt Q61831); test: JNK3 AlphaScreen Assay (AID 530; active means well fitted curve in either direction with a large enough effect, not every such curve was filed as active;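 further: kinase came from lysate of stimulated human HepG2 cells; signal reports phosphorylation of biotinylated GST-cJun 1-79 at Ser73 with 10 µM ATP; on the % scale 0 is the no-effect control and ±100 the full control effect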); details: JNK3 lysate, c-Jun phosphorylation; series mostly up to 57.1 µM
How it was run: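 qHTS format: compounds tested as titrations against IL-1beta/TNF-alpha-activated HepG2 lysate JNK3 with biotin-GST-cJun substrate and 10 uM ATP at room temperature. Loss of anti-phospho-cJun AlphaScreen signal indicates inhibition.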

[3] = biological target: 3',5'-cyclic-AMP phosphodiesterase 4B (Homo sapiens) (UniProt Q07343); test: qHTS Assay for Inhibitors of PDE-IV (AID 607; active means well fitted activation curve with a large enough effect in the main read-out, with a control signal flat, not every such curve was filed as active; further: % of control where 0% means no effect); details: HEK293 ACTOne CNG channel cells, membrane potential fluorescence; series mostly up to 22.9 µM
How it was run: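 Cell-based read-out of cAMP via a modified cyclic nucleotide-gated channel and membrane potential dye (535/590 nm) in HEK293 cells expressing PDE4 endogenously. Compounds tested up to 22.9 uM final; 100 uM RO 20-1724 reference.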

[4] = Cell Viability - N2a (AID 540); details: N2a mouse neuroblastoma cell viability; at 92.2 µM (top of the series);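 further: plate controls were DMSO alone for no effect and tamoxifen control for full effect; nearly all actives have a fitted effect of over 45% in size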
How it was run: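 Mouse neuroblastoma N2a cells (1500/well) were preincubated 5 hr at 37 °C, then exposed to compounds for 40 hr at 37 °C in complete medium. Viability was read as intracellular ATP by CellTiter-Glo luminescence; AC50 from Hill fits.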

[5] = Cell Viability - NIH 3T3 (AID 541); details: NIH 3T3 cell viability, qHTS; activity change, negative = cytotoxicity: at 92.2 µM (top of the series);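 further: plate controls were DMSO alone for no effect and tamoxifen positive control for full effect; nearly all actives have a fitted effect of over 25% in size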
How it was run: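 NIH 3T3 mouse embryo fibroblasts (1000 cells/well) were plated in complete medium and treated with compound for 40 hr at 37 °C. Viability was read as intracellular ATP by CellTiter-Glo luminescence; AC50 values came from Hill-equation fits of concentration-response data.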

[6] = Cell Viability - HUV-EC-C (AID 542); details: HUV-EC-C endothelial cell viability, qHTS; series mostly up to 92.2 µM; further: on the % scale 0 is the no-effect control and ±100 the full control effect; nearly all actives have a fitted effect of over 35% in size
How it was run: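 HUV-EC-C normal human vascular endothelial cells, 1000 cells/well, pre-incubated 5 hr at 37 °C, then exposed to compounds for 40 hr at 37 °C in complete medium. Viability measured as intracellular ATP by CellTiter-Glo luminescence; AC50 from Hill fits.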

[7] = Cell Viability - H-4-II-E (AID 543); details: H-4-II-E rat hepatoma viability; series mostly up to 92.2 µM; further: nearly all actives have a fitted effect of over 35% in size; further: potency means the concentration at half of the fitted maximal effect
How it was run: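 Rat hepatoma H-4-II-E cells (1500/well) were plated, incubated 5 hr at 37 °C, then exposed to compounds for 40 hr at 37 °C. Cellular ATP was read by CellTiter-Glo luminescence; AC50 came from Hill-equation fits of concentration-response data.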

[8] = Cell Viability - SH-SY5Y (AID 544); details: SH-SY5Y neuroblastoma cell viability; viability change, negative = cytotoxic: at 92.2 µM (top of the series); further: nearly all actives have a fitted effect of over 55% in size; further: potency means the concentration at half of the fitted maximal effect;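 on viability change, negative = cytotoxic: 0% = DMSO alone and -100% = 100 µM tamoxifen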
How it was run: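 Human neuroblastoma SH-SY5Y cells (1500/well) in complete medium were exposed to compounds for 40 hr at 37 °C; intracellular ATP was then quantified by CellTiter-Glo luminescence after 20 min at room temperature. AC50 came from Hill-equation concentration-response fits.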

[9] = Cell Viability - Renal Proximal Tubule (AID 545); details: renal proximal tubule cells viability; at 91.7 µM (top of the series) unless noted;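 further: 0% = DMSO only and -100% = 100 µM tamoxifen; nearly all actives have a fitted effect of over 40% in size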
How it was run: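 In this qHTS format, normal rat kidney-derived proximal tubule cells in complete culture medium receive compound titrations, then sit 40 hours at 37 °C before luciferase-based ATP quantitation; potency is reported as AC50 from concentration-response curves.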

[10] = Cell Viability - Mesenchymal (AID 546); details: mesenchymal cells viability, qHTS; series mostly up to 91.7 µM;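 further: cells exposed to compound for 40 hours before reading; 0% = DMSO only and -100% = 100 µM tamoxifen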
How it was run: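 Human kidney mesenchymal cells from normal renal glomeruli, 1000 cells/well, rested 5 hr at 37 °C, then treated 40 hr at 37 °C in complete medium. Cellular ATP read by CellTiter-Glo luminescence; AC50 from Hill-equation fits.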

Sequence of Glucocorticoid receptor (Homo sapiens) (P04150 whole entry, looked up, the tested form may be a part): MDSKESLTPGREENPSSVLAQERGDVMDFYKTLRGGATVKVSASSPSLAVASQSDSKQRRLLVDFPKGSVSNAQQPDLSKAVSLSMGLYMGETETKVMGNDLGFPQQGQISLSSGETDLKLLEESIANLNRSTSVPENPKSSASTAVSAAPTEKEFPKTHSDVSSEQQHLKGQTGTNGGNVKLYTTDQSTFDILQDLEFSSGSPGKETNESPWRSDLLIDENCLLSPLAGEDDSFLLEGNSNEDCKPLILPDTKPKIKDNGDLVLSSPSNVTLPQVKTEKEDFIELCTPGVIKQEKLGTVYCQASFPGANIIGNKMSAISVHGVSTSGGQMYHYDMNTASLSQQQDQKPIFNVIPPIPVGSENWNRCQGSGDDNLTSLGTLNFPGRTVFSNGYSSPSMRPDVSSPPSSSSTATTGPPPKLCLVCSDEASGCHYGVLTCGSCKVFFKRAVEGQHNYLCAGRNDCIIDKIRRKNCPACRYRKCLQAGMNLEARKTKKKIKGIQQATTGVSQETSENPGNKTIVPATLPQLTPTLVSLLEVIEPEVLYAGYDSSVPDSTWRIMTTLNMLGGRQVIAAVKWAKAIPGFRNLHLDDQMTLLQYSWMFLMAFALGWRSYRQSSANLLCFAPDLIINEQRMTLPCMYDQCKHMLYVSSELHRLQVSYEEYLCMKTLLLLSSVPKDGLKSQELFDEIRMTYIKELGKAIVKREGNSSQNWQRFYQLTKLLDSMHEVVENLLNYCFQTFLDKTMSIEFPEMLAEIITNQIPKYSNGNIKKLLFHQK
Sequence of 3',5'-cyclic-AMP phosphodiesterase 4B (Homo sapiens) (Q07343 whole entry, looked up): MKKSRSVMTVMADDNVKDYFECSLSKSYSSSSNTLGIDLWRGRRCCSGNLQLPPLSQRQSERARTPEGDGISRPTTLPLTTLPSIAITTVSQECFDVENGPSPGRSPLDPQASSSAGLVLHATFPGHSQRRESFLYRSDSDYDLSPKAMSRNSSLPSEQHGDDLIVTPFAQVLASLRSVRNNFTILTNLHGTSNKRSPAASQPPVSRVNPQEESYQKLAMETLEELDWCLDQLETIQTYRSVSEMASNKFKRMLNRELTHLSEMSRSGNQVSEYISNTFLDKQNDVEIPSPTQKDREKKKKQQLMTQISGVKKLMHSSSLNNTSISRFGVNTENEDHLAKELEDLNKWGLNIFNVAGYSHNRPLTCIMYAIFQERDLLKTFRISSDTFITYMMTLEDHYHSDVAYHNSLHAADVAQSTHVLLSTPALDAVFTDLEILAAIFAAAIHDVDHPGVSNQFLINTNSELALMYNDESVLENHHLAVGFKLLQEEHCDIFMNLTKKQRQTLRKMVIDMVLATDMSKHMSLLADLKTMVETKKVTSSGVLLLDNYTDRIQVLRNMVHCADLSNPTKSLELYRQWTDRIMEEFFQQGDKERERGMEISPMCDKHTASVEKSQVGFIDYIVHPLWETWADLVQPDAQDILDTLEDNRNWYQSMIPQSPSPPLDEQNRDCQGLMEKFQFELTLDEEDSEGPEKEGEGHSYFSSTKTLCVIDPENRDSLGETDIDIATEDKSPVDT

Clc1cccc(N2CCNCC2)c1
inactive: Potency [1] > 46 µM | outcome [2] | outcome [3]

N[C@@H]1C[C@H]1c1ccccc1
inactive: outcome [2] | outcome [3]

CNCC(O)c1ccc(O)cc1 (stereo not drawn)
inactive: activity change, negative = cytotoxicity [4] -10.6% | activity change, negative = cytotoxicity [5] 2.22% | outcome [6] | Potency [7] | viability change, negative = cytotoxic [8] -15.7% | activity change, negative = cytotoxicity [9] -6.79% | outcome [10]

CCCC(C)(COC(N)=O)COC(=O)NC(C)C (stereo not drawn)
inactive: outcome [2] | activity change, negative = cytotoxicity [4] 4.75% | activity change, negative = cytotoxicity [5] -2.14% | outcome [6] | Potency [7] | viability change, negative = cytotoxic [8] 1.5% | activity change, negative = cytotoxicity [9] 4.58% | outcome [10]

c1ccc2c(c1)Nc1ccccc1S2
inactive: outcome [2] | activity change, negative = cytotoxicity [4] -21.6% | activity change, negative = cytotoxicity [5] -26.2% | outcome [6] | Potency [7] | viability change, negative = cytotoxic [8] -26% | activity change, negative = cytotoxicity [9] -25% | outcome [10]

O=P1(NCCCl)OCCCN1CCCl (stereo not drawn)
inactive: Potency [1] > 20.6 µM | outcome [2] | outcome [3]

O=c1[nH]c2ccccc2n1C1CCN(CCCC(c2ccc(F)cc2)c2ccc(F)cc2)CC1
inactive: Potency [1] > 46 µM and > 20.6 µM | outcome [2] | outcome [3]

N[C@@H](Cc1ccc(N(CCCl)CCCl)cc1)C(=O)O
active: activity change, negative = cytotoxicity [4] -94.8% | activity change, negative = cytotoxicity [5] -113% | Potency [7] 50.1 µM | Potency [8] 0.251 µM | activity change, negative = cytotoxicity [9] -104%
inactive: outcome [2]

C[C@]12C/C(=C/O)C(=O)C[C@@H]1CC[C@@H]1[C@@H]2CC[C@@]2(C)[C@H]1CC[C@]2(C)O
inactive: outcome [2] | outcome [10]
active: activity change, negative = cytotoxicity [5] -114% | viability change, negative = cytotoxic [8] -95.9% | activity change, negative = cytotoxicity [9] -89.1%

C#CCN(C)[C@H](C)Cc1ccccc1
inactive: Potency [1] > 46 µM | outcome [2] | outcome [3]
